The full ranking holds about 33,000 sequences; the median of “E-score (-0.5 to 0.5)” is about -0.012, and the highest 2% start at about 0.27. The sample holds the highest values, similar sequences and a random draw of the others, so the mix is not that of the screen.
target: T1, Vhr1 (UniProt P40522); assay: PBM E-score (8-mer binding enrichment) (E-score (-0.5 to 0.5)); higher = stronger / more preferred TF binding; conditions: protein concentration: 200 nM; construct: GST-full length
T1 sequence: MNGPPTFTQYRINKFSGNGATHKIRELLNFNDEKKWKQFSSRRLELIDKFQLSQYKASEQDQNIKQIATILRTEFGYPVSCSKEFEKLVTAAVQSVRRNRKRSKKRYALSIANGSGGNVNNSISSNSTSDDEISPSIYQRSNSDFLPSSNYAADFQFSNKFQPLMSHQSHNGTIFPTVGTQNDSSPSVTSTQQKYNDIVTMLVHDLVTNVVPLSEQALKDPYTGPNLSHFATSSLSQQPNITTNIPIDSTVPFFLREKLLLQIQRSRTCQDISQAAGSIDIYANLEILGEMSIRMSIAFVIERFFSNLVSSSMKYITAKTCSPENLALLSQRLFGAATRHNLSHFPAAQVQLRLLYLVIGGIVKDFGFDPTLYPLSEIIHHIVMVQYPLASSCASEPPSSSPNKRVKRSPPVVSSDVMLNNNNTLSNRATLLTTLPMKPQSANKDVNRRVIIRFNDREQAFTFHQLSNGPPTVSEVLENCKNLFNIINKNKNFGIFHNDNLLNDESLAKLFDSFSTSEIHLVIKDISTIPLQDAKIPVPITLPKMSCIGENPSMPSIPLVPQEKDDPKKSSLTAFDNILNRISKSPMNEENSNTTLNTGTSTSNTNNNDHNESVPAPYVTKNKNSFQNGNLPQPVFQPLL
In short: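 Bound GST-tagged yeast transcription factors, applied at about 100-200 nM to double-stranded universal all-10-mer Agilent arrays, were detected with fluorescent anti-GST. Scans were normalised with masliner. A modified Wilcoxon-Mann-Whitney statistic, the E-score, was assigned to each ungapped eight-base word pooled with its reverse complement by the Universal PBM Analysis Suite.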

Row | Sequence | PBM E-score
1 | GGCTCAAC | -0.199
2 | CGAAACCC | -0.0543
3 | TCCCACCA | -0.112
4 | AGGAGTCG | 0.339
5 | ATGGCTCC | 0.325
6 | ACTCAGTG | 0.245
7 | ATGTATCA | 0.267
8 | ATACTCAC | 0.17
9 | ACGACTAC | 0.209
10 | ATCTCAGA | 0.00554
11 | AGAGGTAT | 0.144
12 | GTGCGCGA | 0.0151
13 | CGAGTCAA | 0.278
14 | CCCTAGCC | -0.184
15 | AGTCGGAA | 0.293
16 | ATATTTAG | -0.00388
17 | CGTCACAG | 0.152
18 | ACGGCGAA | 0.0608
19 | CGGCCAAC | 0.0556
20 | CTACTTAA | -0.204
21 | AACTGGCT | -0.204
22 | GACTCGCA | 0.319
23 | AACAGACA | 0.285
24 | CATCATCA | -0.0217
25 | AATCATCA | 0.374

Row | Sequence | PBM E-score
26 | ATCATGAA | 0.118
27 | AAGTCAAG | -0.156
28 | AATCACAG | 0.27
29 | GCTGGTAA | -0.148
30 | CGACTCAC | 0.448
31 | GAGAGTAA | 0.0595
32 | ACCCATGC | 0.273
33 | ATTCAGCG | -0.0101
34 | ACAGTTCC | -0.00019
35 | AGTATGAT | 0.271
36 | CATATCGA | 0.292
37 | CGGCCGAA | 0.185
38 | AGACTCAG | 0.242
39 | ACACATGG | 0.215
40 | CATTTGAA | -0.0815
41 | GCTTGCAA | 0.0649
42 | ACTATGTC | 0.091
43 | CCTTGAGA | -0.0758
44 | AAATGAAT | -0.0848
45 | CAACGCTA | -0.125
46 | CATAATCC | 0.105
47 | TCGCGCAA | 0.0709
48 | CCCCGCGG | 0.0864
49 | ACCTTGAT | 0.0042
50 | AGATGGGC | -0.0228

Row | Sequence | PBM E-score
51 | CAGACTCG | 0.0994
52 | ACTGACTA | 0.295
53 | CGGTTCAA | 0.0706
54 | AGACACAT | 0.0642
55 | CGGAACCA | 0.343
56 | ACCAGTCT | 0.0104
57 | CATGACGA | 0.22
58 | AGTCTACC | -0.0695
59 | GGTAGTCA | 0.427
60 | ACTGGCCT | -0.135
61 | CATTCACG | -0.114
62 | CCCGCCCG | 0.259
63 | TCCGACAA | -0.0624
64 | AGTAGTTC | 0.108
65 | ACACATAC | 0.29
66 | ACTCCGAG | 0.357
67 | GCACAAGC | 0.0452
68 | AAGCTTCC | -0.37
69 | AGTCAGTA | 0.323
70 | CGATTTAG | -0.0352
71 | AATCACAT | 0.17
72 | AACATCTA | -0.152
73 | GACCCGCA | 0.109
74 | TACGTTGA | 0.0682
75 | CACATGAA | 0.0563

Row | Sequence | PBM E-score
76 | CAGGGTCG | 0.025
77 | GCGCCAAC | -0.0311
78 | ATCACCCC | 0.199
79 | CTTTGGCC | -0.254
80 | CAGAGTCG | 0.328
81 | CATGATGA | 0.254
82 | CAACTCCG | -0.0132
83 | ACTGGTCG | 0.0753
84 | AACAGCCG | -0.0956
85 | TTACCTAA | -0.0877
86 | CAGCAAGA | -0.0328
87 | ACAGCGAT | -0.04
88 | ACCGCGCT | 0.0474
89 | ACTTCGGA | -0.00447
90 | CAGACGGC | -0.0191
91 | CTCCCCGA | -0.116
92 | TCATGCGA | 0.285
93 | GAGTCGTA | 0.405
94 | CCGGAGTC | 0.421
95 | ACAGCTGG | -0.119
96 | GGAATCAA | 0.154
97 | CGTCACCC | -0.047
98 | GCGACTAA | 0.316
99 | GTAGCTCA | 0.0143
100 | GCGCGCGA | 0.185

Row | Sequence | PBM E-score
101 | ACACTGCC | 0.281
102 | CTCGCGAC | 0.242
103 | GGAAACGA | 0.0811
104 | CAGTCAGC | 0.232
105 | AAGCGATT | -0.0711
106 | AAGTAACA | 0.0225
107 | TAGTTGAA | 0.134
108 | CGACTCAG | 0.428
109 | CATTCGCA | -0.0683
110 | ATAGTCAG | 0.333
111 | AAGATCAG | 0.0101
112 | GCCCCTCA | -0.0991
113 | AAGCTGGC | -0.163
114 | CGTCCCAC | 0.0371
115 | TATAGGAA | 0.0238
116 | CTCGACTC | 0.19
117 | CAGACTGC | 0.00779
118 | TGAGTCCA | 0.3
119 | AGGGCTCA | 0.0814
120 | CGGGTCAG | 0.204
121 | TCATAACA | 0.272
122 | CATTCACA | 0.00907
123 | AATGGTTC | 0.212
124 | GCTAGTCA | 0.284
125 | ACTATAGC | 0.00988

Row | Sequence | PBM E-score
126 | GCACTTTA | -0.249
127 | CAGTTACG | -0.125
128 | CCAGACAC | -0.0651
129 | GGTGACTA | 0.44
130 | ATCTGTTA | -0.0428
131 | CGAGTTCC | 0.0292
132 | CGACTCCA | 0.4
133 | TACCAACA | 0.145
134 | ATGGTAGG | 0.104
135 | TACGAGCA | -0.0868
136 | GGGACTCA | 0.261
137 | TCATGAGA | 0.101
138 | ATGACTTG | 0.268
139 | CGGACTAC | 0.0519
140 | CGATTCCA | 0.0812
141 | ATGGTTCG | 0.224
142 | AGCCCTAC | -0.108
143 | CATAGTCC | 0.115
144 | ATGACTTC | 0.341
145 | CTCAATAC | 0.226
146 | CAATCATA | 0.317
147 | GACACACA | 0.298
148 | CAGTTGCG | 0.107
149 | ACTCAATG | 0.159
150 | GGAGAAAA | -0.292

Row | Sequence | PBM E-score
151 | CGTACCCA | 0.16
152 | AAGAGTGG | -0.0723
153 | AACTCCGA | 0.115
154 | AGGCCCGG | -0.234
155 | CGCGAGTC | 0.355
156 | CCGTGTTA | 0.152
157 | GTGGACCA | 0.0132
158 | CTCATCAC | 0.0121
159 | CGTCATCC | 0.0455
160 | CCCGCGGG | 0.102
161 | AAGTCAAC | -0.00442
162 | ACTTGTTG | -0.0998
163 | TCGTCACA | 0.0377
164 | GCCCAGAC | -0.15
165 | GTAGTCAA | 0.262
166 | AAACCTAA | -0.0619
167 | CCGACTCG | 0.238
168 | ATGAGCCA | 0.271
169 | GATGTATA | 0.242
170 | AATTCACG | -0.0883
171 | AGGACTAC | 0.067
172 | GCTAGAAA | -0.0866

Reference: the supplement of paper PMC3334620
